PubChem BioAssay (Tox21)
Inconclusive results are not listed. Activity calls are given as the source filed them. Unless noted, the call rests on the fitted dose curve; in most records, active means well fitted curve in the direction sought with a large enough effect in the repeat runs; inconclusive means weak or mixed curves; inactive means no such curve, though single readings can be large; an effect the other way counts as inactive or inconclusive.

Columns and labels:
[1] = qHTS assay to identify small molecule agonists of the androgen receptor (AR) signaling pathway in the presence of an antagonist - cell viability counter screen (AID 1259379); details: MDA-kb2 viability, CellTiter-Fluor, 16 h; series mostly up to 92.4 µM;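 further: MDA-kb2 human breast cancer cells carrying an MMTV luciferase reporter; nearly all actives have a fitted effect of over 25% in size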
Method in brief: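 Cytotoxicity is assessed by CellTiter-Fluor in MDA-kb2 cells carrying an MMTV-driven luciferase reporter. Cells receive 3.0uM nilutamide plus compounds at 15 concentrations and incubate 16 hr at 37C without CO2 before fluorescence reading.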

[2] = qHTS assay to identify small molecule agonists of the estrogen receptor beta (ER-beta) signaling pathway - cell viability counter screen (AID 1259380); details: ER-beta-bla HEK293T viability, CellTiter-Glo luminescence, 16 h; series mostly up to 92.4 µM; further: nearly all actives have a fitted effect of over 30% in size
Method in brief: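 Cytotoxicity is measured in parallel with the reporter screen: after 16 hr compound exposure at 37C and a 2 hr LiveBLAzer step, CellTiter-Glo is added to the same ER-beta-UAS-bla HEK293T wells and luminescence read after 30 min.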

[3] = molecular target: Androgen receptor (Homo sapiens) (UniProt P10275); assay: qHTS assay to identify small molecule agonists of the androgen receptor (AR) signaling pathway in the presence of an antagonist (AID 1259381; calls by dose curve; further: nearly all actives have a fitted effect of over 15% in size); details: MDA-kb2 MMTV-luciferase, AR agonist + nilutamide, 16 h; series mostly up to 92.4 µM
Method in brief: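 Agonist-mode confirmation screen: human MDA-kb2 cells stably expressing luciferase under an MMTV promoter bearing AR and GR response elements, co-treated with 3.0uM nilutamide (final). Luminescence measured after 16hr compound incubation.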

[4] = qHTS assay to identify small molecule antagonists of the estrogen receptor beta (ER-beta) signaling pathway - cell viability counter screen (AID 1259382); details: ER-beta-UAS-bla HEK293T viability, CellTiter-Glo luminescence, 16 h; series mostly up to 92.4 µM;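 further: HEK293T cells carrying ER-beta-UAS-bla reporter stimulated with estradiol; nearly all actives have a fitted effect of over 55% in size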
Method in brief: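 Cytotoxicity counter screen multiplexed with the beta-lactamase antagonist assay: GripTite HEK293T ER-beta-bla cells were treated 16 hr with test chemicals in the presence of 1nM 17-beta-estradiol, and viability was measured by CellTiter-Glo.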

[5] = molecular target: Estrogen receptor (Homo sapiens) (UniProt P03372); assay: qHTS assay to identify small molecule agonists of the estrogen receptor alpha (ER-alpha) signaling pathway in the presence of an antagonist (AID 1259383; calls by dose curve; further: top concentration of the series differs between compounds; nearly all actives have a fitted effect of over 15% in size); details: VM7Luc4E2 cells, ERE-luciferase, +ICI-182,780, 22 h; series mostly up to 92.4 µM
Method in brief: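 Agonist-mode confirmation in the presence of the ER antagonist ICI-182,780 at 10.0nM final. Breast-derived VM7Luc4E2 reporter cells were exposed to compounds for 22hr, and ERE-driven luciferase was quantified by luminescence.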

[6] = qHTS assay to identify small molecule agonists of the estrogen receptor alpha (ER-alpha) signaling pathway in the presence of an antagonist - cell viability counter screen (AID 1259386); details: VM7Luc4E2 viability, CellTiter-Fluor fluorescence, 22 h; series mostly up to 92.4 µM;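 further: cells exposed to compounds for 22 h at 37 °C before the viability read; nearly all actives have a fitted effect of over 30% in size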
Method in brief: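 Cytotoxicity was measured in parallel with the ERE-luciferase agonist screen, in the same wells. The cells were VM7Luc4E2, which endogenously express ER-alpha, and treatment was with compounds plus 10.0nM ICI-182,780 for 22hr.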

[7] = molecular target: Progesterone receptor (Homo sapiens) (UniProt P06401); assay: qHTS assay to identify small molecule agonists of the progesterone receptor (PR) signaling pathway (AID 1346784; calls by dose curve; further: nearly all actives have a fitted effect of over 30% in size); details: PR-UAS-bla HEK293T, beta-lactamase FRET ratio, 16 h; series mostly up to 92.4 µM
Method in brief: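 Reporter assay, GripTite PR-UAS-bla HEK 293T cells: 16 hr exposure to DMSO-dissolved compounds at 37C, 5% CO2, in steroid-depleted (2% charcoal-stripped FBS) medium; beta-lactamase measured by FRET fluorescence.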

[8] = molecular target: Progesterone receptor (Homo sapiens) (UniProt P06401); assay: qHTS assay to identify small molecule antagonists of the progesterone receptor (PR) signaling pathway (AID 1346795; active means well fitted inhibition curve with a large enough effect in the signal ratio in the repeat runs, not every such curve was filed as active; the % refers to the signal ratio); details: PR-UAS-bla HEK293T, beta-lactamase FRET ratio, 16 h; series mostly up to 92.4 µM
Method in brief: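 Stimulus R5020 at 1 nM final; cells HEK293T PR-UAS-bla; medium with 2% charcoal-stripped FBS; compound exposure 16 hr at 37C, 5% CO2; detection by FRET beta-lactamase substrate, 2 hr, room temperature.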

[9] = qHTS assay to identify small molecule antagonists of the progesterone receptor (PR) signaling pathway - cell viability counter screen (AID 1346798); details: PR-UAS-bla HEK293T viability, CellTiter-Glo luminescence, 16 h; series mostly up to 92.4 µM; further: nearly all actives have a fitted effect of over 50% in size
Method in brief: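 In the same plates used for the beta-lactamase readout, cell viability of compound- and R5020-treated PR-UAS-bla HEK293T cells (16 hr, 37C) was assessed by CellTiter-Glo luminescence.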

[10] = qHTS assay to identify small molecule agonists of the progesterone receptor (PR) signaling pathway - cell viability counter screen (AID 1346799; calls by dose curve; further: nearly all actives have a fitted effect of over 45% in size); details: PR-UAS-bla HEK293T viability, CellTiter-Glo luminescence, 16 h; series mostly up to 92.4 µM
Method in brief: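 Multiplexed viability read: CellTiter-Glo luminescence, 30 min RT, following LiveBLAzer FRET measurement on PR-UAS-bla HEK293T cells exposed to compounds 16 hr.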

[11] = qHTS assay to identify small molecule antagonists of the TGF-beta/Smad signaling pathway - cell viability counter screen (AID 1346824); details: SBE-bla HEK293T viability, CellTiter-Glo luminescence; series mostly up to 76.8 µM; further: nearly all actives have a fitted effect of over 50% in size
Method in brief: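 Cytotoxicity counter-screen run in the same wells as the beta-lactamase Smad reporter read: CellTiter-Glo luminescence after 30 min at room temperature. HEK 293T SBE-bla cells had 5 hr compound exposure at 37 C with TGF-beta1 (0.25 ng/mL stock).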

[12] = qHTS assay to identify small molecule agonists of the TGF-beta/Smad signaling pathway - cell viability counter screen (AID 1346829); details: SBE-bla HEK293T viability, CellTiter-Glo luminescence, 5 h; series mostly up to 76.8 µM; further: top concentration of the series differs between compounds; nearly all actives have a fitted effect of over 45% in size
Method in brief: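 In parallel with the Smad reporter read, viability of HEK 293T cells stably carrying SBE-bla is quantified by ATP luminescence following 5 hr compound treatment.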

[13] = qHTS assay to identify small molecule agonists of the TGF-beta/Smad signaling pathway (AID 1346859; active means well fitted activation curve with a large enough effect in the signal ratio in the repeat runs, not every such curve was filed as active; the % refers to the signal ratio); details: SBE-bla HEK293T, TGF-beta/Smad beta-lactamase reporter, 5 h; series mostly up to 76.8 µM
Method in brief: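 Screening used HEK 293T SBE-bla cells at 4,000/well. Test agents: 5 hr, 37 C. Detection: FRET substrate, 2 hr RT, then excitation 405 nm with emissions at 460 and 530 nm.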

[14] = Human pregnane X receptor (PXR) small molecule agonists, qHTS cell viability counter screen (AID 1346977); details: PXR-Luc HepG2 viability, CellTiter-Fluor, 24 h; series mostly up to 92.4 µM; further: nearly all actives have a fitted effect of over 50% in size
Method in brief: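 In each well, the PXR reporter HepG2 line was checked for viability: CellTiter-Fluor reagent added 23hr post-dosing, fluorescence read after 1hr incubation at 37C.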

[15] = Caspase-3/7 induction in HepG2 cells by small molecules, qHTS assay (AID 1346978); details: HepG2 caspase-3/7 activation, Caspase-Glo luminescence, 17 h; series mostly up to 92.4 µM; further: nearly all actives have a fitted effect of over 15% in size
Method in brief: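 Caspase-3/7 induction was measured by Caspase-Glo 3/7 luminescence (30 min, room temperature) after a 17 hr compound exposure of wild-type HepG2 cells seeded at 2,000 per well and pre-incubated 5 hr.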

[16] = Caspase-3/7 induction in CHO-K1 cells by small molecules, qHTS cell viability counter screen (AID 1346979); details: CellTiter-Fluor fluorescence, 17 h; series mostly up to 92.4 µM; further: nearly all actives have a fitted effect of over 35% in size
Method in brief: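 Following a 5hr settling period, CHO-K1 cells at 1,500 per well received DMSO-dissolved compounds. Cell viability was quantified 16hr later by CellTiter-Fluor fluorescence, measured after 1hr with reagent at 37C.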

[17] = qHTS assay to identify small molecule agonists or antagonists of the thyroid stimulating hormone receptor (TSHR) signaling pathway - wild type cell line counter screen (AID 1259384; calls by dose curve); details: HEK293 wild type, cAMP HTRF counter-screen; series mostly up to 92.4 µM
Method in brief: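 Counter screen in untransfected Hek293: compounds (15-point titration, triplicate) plus phosphodiesterase inhibitor Ro20-1724 added after 18 h plating; 30 min RT. Intracellular cAMP via competitive d2/cryptate immunoassay, 1 h incubation.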

[18] = molecular target: Thyrotropin receptor (Homo sapiens) (UniProt P16473); assay: qHTS assay to identify small molecule antagonists of the thyroid stimulating hormone receptor (TSHR) signaling pathway (AID 1259385; calls by dose curve; further: nearly all actives have a fitted effect of over 20% in size); details: TSHR-HEK293 cAMP HTRF, TSH-stimulated antagonist mode; series mostly up to 92.4 µM
Method in brief: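 Antagonist mode: compound-treated TSHR-expressing HEK293 cells were stimulated with 1.5 ng/mL TSH (final) in presence of Ro20-1724 for 30 min at RT. HTRF cAMP detection after 1 h; each compound tested at 15 concentrations, triplicate.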

[19] = molecular target: Thyrotropin-releasing hormone receptor (Homo sapiens) (UniProt P34981); assay: qHTS assay to identify small molecule antagonists of the thyrotropin-releasing hormone receptor (TRHR) signaling pathway (AID 1346877; active means well fitted inhibition curve with a large enough effect in the repeat runs, not every such curve was filed as active); details: TRHR-HEK293, TRH-induced calcium fluorescence, antagonist mode; series mostly up to 51.3 µM
Method in brief: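 Antagonism is measured as suppression of the calcium response to 1 nM TRH in TRHR-HEK293 cells that have been dye-loaded for 2 h at 37 °C after overnight plating. Each compound is tested at 15 concentrations in triplicate.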

[20] = molecular target: Thyrotropin-releasing hormone receptor (Homo sapiens) (UniProt P34981); assay: qHTS assay to identify small molecule agonists of the thyrotropin-releasing hormone receptor (TRHR) signaling pathway (AID 1346891; calls by dose curve); details: TRHR-HEK293 calcium fluorescence, agonist mode; series mostly up to 57.6 µM
Method in brief: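 Readout was intracellular calcium fluorescence in TRHR-Hek293 cells. Cells were incubated 18 h, dye-loaded 2 h at 37 °C, and treated with compound in agonist mode.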

Measured: Potency

Thyrotropin receptor (Homo sapiens), sequence (P16473 whole entry, looked up): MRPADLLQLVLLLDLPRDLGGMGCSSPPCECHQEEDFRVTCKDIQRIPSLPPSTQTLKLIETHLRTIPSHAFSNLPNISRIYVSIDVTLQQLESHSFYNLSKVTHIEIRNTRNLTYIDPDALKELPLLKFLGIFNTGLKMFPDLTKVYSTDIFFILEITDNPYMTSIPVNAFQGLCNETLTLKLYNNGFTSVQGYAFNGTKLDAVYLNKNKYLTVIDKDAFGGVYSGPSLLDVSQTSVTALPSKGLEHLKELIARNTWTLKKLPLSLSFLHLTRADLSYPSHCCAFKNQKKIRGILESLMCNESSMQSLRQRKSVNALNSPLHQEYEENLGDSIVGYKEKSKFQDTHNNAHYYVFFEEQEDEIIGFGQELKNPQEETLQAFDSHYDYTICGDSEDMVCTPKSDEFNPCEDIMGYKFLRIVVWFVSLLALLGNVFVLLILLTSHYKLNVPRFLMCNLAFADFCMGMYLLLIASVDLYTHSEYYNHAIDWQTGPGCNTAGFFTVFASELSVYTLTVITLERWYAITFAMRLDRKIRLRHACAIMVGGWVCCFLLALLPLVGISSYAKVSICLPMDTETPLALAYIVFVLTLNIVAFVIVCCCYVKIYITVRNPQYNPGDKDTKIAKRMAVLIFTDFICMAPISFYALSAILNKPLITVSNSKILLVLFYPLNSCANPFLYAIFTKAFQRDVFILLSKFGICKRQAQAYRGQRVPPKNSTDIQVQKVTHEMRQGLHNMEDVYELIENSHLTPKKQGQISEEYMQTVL
Estrogen receptor (Homo sapiens), sequence (P03372 whole entry, looked up): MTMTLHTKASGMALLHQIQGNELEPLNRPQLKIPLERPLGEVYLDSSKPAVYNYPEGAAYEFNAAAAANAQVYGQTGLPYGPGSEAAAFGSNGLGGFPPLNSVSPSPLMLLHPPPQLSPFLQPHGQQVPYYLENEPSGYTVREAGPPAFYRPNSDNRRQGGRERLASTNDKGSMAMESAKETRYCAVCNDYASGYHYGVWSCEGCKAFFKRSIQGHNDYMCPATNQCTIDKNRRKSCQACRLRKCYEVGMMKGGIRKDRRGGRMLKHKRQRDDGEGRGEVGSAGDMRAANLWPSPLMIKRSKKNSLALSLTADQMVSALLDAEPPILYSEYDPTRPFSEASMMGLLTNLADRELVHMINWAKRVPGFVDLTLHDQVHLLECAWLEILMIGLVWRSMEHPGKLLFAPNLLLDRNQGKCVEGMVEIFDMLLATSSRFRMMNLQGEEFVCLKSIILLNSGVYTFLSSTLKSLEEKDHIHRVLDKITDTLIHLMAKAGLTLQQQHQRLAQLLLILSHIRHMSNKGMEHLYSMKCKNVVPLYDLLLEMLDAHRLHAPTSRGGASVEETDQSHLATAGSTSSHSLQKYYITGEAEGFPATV
Androgen receptor (Homo sapiens), sequence (P10275 whole entry, looked up): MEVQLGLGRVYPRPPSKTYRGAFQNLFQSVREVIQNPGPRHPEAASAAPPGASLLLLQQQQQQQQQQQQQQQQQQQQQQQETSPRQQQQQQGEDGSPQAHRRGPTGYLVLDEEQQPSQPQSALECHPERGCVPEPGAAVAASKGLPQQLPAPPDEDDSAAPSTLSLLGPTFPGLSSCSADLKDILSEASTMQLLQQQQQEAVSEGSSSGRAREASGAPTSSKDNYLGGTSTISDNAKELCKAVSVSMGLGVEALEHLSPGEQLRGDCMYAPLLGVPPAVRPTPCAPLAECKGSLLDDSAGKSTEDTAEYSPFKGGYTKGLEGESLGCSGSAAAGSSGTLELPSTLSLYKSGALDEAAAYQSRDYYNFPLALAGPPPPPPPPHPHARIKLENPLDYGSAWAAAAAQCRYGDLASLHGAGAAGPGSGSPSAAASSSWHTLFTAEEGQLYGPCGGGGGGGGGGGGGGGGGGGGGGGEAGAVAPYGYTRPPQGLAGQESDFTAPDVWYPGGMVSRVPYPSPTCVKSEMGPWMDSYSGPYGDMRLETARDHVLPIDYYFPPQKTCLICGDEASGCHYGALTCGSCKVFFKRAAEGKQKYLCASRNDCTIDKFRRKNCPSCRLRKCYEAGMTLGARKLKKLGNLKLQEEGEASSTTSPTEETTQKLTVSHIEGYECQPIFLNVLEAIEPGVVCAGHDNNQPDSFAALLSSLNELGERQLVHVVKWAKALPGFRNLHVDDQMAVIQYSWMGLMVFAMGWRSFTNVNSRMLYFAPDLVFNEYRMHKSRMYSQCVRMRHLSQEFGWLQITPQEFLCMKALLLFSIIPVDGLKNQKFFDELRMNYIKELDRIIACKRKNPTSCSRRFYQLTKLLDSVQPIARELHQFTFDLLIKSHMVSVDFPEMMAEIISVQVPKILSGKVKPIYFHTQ
Progesterone receptor (Homo sapiens), sequence (P06401 whole entry, looked up): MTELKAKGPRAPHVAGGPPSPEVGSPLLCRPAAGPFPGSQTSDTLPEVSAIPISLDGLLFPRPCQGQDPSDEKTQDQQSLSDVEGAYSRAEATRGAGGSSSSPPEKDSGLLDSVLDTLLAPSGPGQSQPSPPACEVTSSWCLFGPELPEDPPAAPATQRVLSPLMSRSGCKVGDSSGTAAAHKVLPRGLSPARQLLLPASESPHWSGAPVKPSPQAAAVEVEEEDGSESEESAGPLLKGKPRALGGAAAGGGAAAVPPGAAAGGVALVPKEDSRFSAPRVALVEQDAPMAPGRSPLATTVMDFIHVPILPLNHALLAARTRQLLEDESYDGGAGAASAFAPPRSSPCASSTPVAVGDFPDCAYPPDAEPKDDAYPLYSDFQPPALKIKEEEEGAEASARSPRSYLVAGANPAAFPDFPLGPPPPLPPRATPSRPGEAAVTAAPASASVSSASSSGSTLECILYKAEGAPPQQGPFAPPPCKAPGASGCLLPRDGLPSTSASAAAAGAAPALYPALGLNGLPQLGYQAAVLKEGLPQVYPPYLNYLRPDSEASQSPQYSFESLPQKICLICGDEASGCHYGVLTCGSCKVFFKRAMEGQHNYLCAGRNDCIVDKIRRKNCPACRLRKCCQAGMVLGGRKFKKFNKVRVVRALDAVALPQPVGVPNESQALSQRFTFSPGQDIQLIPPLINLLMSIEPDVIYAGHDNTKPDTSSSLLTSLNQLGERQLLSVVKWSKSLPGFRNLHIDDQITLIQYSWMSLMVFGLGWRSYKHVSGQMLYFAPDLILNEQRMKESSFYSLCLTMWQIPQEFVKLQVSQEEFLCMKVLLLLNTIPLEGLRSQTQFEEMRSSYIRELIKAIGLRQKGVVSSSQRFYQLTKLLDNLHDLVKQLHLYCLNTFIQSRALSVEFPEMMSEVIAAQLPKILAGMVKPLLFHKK
Thyrotropin-releasing hormone receptor (Homo sapiens), sequence (P34981 whole entry, looked up): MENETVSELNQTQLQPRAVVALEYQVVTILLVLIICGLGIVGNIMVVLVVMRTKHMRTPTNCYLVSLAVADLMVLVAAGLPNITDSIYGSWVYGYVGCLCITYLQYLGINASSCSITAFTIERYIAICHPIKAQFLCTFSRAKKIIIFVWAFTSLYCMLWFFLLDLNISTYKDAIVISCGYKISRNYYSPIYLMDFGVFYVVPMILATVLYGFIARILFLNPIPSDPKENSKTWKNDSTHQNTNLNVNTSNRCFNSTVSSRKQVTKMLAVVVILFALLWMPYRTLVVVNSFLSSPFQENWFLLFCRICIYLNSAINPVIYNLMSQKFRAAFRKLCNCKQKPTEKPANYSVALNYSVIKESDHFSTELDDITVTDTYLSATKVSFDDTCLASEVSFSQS

C=C(C)CCl
inactive: [1] | [2] | [3] | [4] | [5] | [6] | [7] | [8] | [9] | [10] | [11] | [12] | [13] | [14] | [15] | [16]

BrCCBr
inactive: [1] | [2] | [4] | [5] | [17] | [18] | [6] | [7] | [8] | [9] | [10] | [11] | [12] | [13] | [19] | [20] | [14] | [15] | [16]

CC(C)(C)OOC(C)(C)C
inactive: [1] | [2] | [4] | [5] | [17] | [18] | [6] | [7] | [8] | [9] | [10] | [11] | [12] | [13] | [19] | [20] | [14] | [15] | [16]

c1cc2c3c(cccc3c1)CC2
inactive: [1] | [2] | [3] | [4] | [5] | [17] | [18] | [6] | [7] | [8] | [9] | [10] | [11] | [12] | [13] | [20] | [14] | [15] | [16]

O=NN1CCCCCCC1
inactive: [1] | [2] | [4] | [5] | [17] | [18] | [6] | [7] | [8] | [9] | [10] | [11] | [12] | [13] | [20] | [14] | [15] | [16]

CC1C=[C-]C=C1.[C-]#[O+].[C-]#[O+].[C-]#[O+].[Mn]
inactive: [1] | [2] | [4] | [5] | [17] | [18] | [6] | [7] | [8] | [9] | [10] | [11] | [12] | [13] | [14] | [15] | [16]

ClCc1cccnc1
inactive: [1] | [2] | [4] | [5] | [17] | [18] | [6] | [7] | [8] | [9] | [10] | [11] | [12] | [13] | [19] | [20] | [14] | [15] | [16]

CC(C)N1C(=O)c2ccccc2NS1(=O)=O
inactive: [1] | [2] | [4] | [5] | [17] | [18] | [6] | [7] | [8] | [9] | [10] | [11] | [12] | [13] | [14] | [15] | [16]
